From PubChem BioAssay AID651702 (NMMLSC, 2012) come the findings set out here.

Structures are written as SMILES. Where “and” joins values, the source holds several entries; their conditions need not be identical. Identical values can stand only once. Out of some 360,000 compounds screened, about 2,400 (0.67%) were called active.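 Rule for the calls: active = inhibition above about 55% (limit read from the data); inconclusive = no clear call, values can overlap the other calls; inactive = the rest.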 What follows is part of a selection rich in actives, with near analogues and random picks from the rest.

As usually defined, the inhibition is the change of the read-out against control, counted positive when it falls.

This test can be described thus: LAMP-1 surface exposure blockers, TALL-104 cells – cell-based, flow cytometry, MLPCN library, primary screen (AID 651702). The note with it: TALL-104 LAMP-1 surface exposure, at 10 µM, hits give high values, cells stimulated with thapsigargin and PMA.
For `Cc1cc(F)ccc1NC(=O)C(C)n1c2ccccc2c2nc(=O)cc(C)n21` (stereo not drawn), the inhibition was 0.1% (inactive).

With `Cc1cnc(C(=O)OCC(=O)NCCCc2ccccc2)cn1`, the inhibition is -0.1% (inactive).

`Cc1c(CN2CCC(CO)(CCOc3ccccc3)CC2)[nH]c2ccc(Cl)cc12`: the inhibition was 64.1% (active).

As for `CN1CCN(CCCCOc2cccc3ccccc23)CC1`, the inhibition is 24.7% (inactive).

Consider `COc1ccc(NC(=O)Cn2ncn3c(cc4ccccc43)c2=O)c(OC)c1OC`, for which the inhibition was -1.7% (inactive).

Consider `Cc1cccc(NC(=O)c2cccc(C(=O)Nc3cccc(C)c3C)n2)c1C`, for which the inhibition was -1.9% (inactive).

As for `CC(C)OC(=O)CC(=O)CC(O)c1cccc([N+](=O)[O-])c1` (stereo not drawn), the inhibition was -10.1% (inactive).

Turning to `Cc1nc(C(=O)Nc2ccc(Cl)cc2)sc1C1(C)CC(c2ccccc2)=NO1` (stereo not drawn), the inhibition is 1.2% (inactive).

As to `O=C(NCC(F)(F)F)Nc1nnc(C(F)(F)F)s1`, the inhibition is 4.2% (inactive).

As to `O=C(COC(=O)/C=C/c1cccc(Cl)c1)NCc1cccs1`, the inhibition was 18.2% (inactive).

Turning to `NS(=O)(=O)c1ccc(-c2ccc(/C=C3\SC(=O)NC3=O)o2)cc1`, the inhibition is -14.3% (inactive).

Take `Cc1c(/C=N\NC(=O)c2cc3ccccc3o2)c2ccccc2n1C`: the inhibition is 65.6% (active).

For the molecule `Cc1ccc(C(=O)O)cc1-c1ccc(/C=C2\SC(=O)N(CC(=O)Nc3ccc4c(c3)OCO4)C2=O)o1`, the inhibition was -0.4% (inactive).

Take `CCOC(=O)CN1CC23C=CC(O2)C(C(=O)Nc2ccc(F)cc2)C3C1=O` (stereo not drawn): the inhibition is 1.3% (inactive).

On to `CC(=O)OCC(=O)C1(O)CCC2C3CC(C)C4=CC(=O)CCC4(C)C3C(O)CC21C` (stereo not drawn), for which the inhibition is -8.4% (inactive).

Regarding `COc1ccc2cc(-c3[nH]ncc3CNCCn3nc(C)cc3C)ccc2c1`, the inhibition was 18.3% (inactive).

As to `O=C(Cc1ccc(-n2c(=O)[nH]c3ccccc3c2=O)cc1)N1CCN(c2cccc(Cl)c2)CC1`, the inhibition is -0.7% (inactive).

For the molecule `CC1CCCC(C)N1C(=O)CSc1nnnn1C1CCCC1` (stereo not drawn), the inhibition was -4% (inactive).

`CSCC(NS(=O)(=O)c1ccc(C)cc1)C(=O)O` (stereo not drawn): the inhibition was 1.8% (inactive).

As for `CSc1nc2nc(-c3cccc(C(F)(F)F)c3)ccn2n1`, the inhibition is -1.7% (inactive).

Consider `Cc1c(C)c2ccc(OCC(=O)N3CCN(c4cccc(Cl)c4)CC3)cc2oc1=O`, for which the inhibition is -2.4% (inactive).

Consider `CC(C)CCN1NC2(CCC(C)CC2)NC1=S` (stereo not drawn), for which the inhibition was -6.9% (inactive).

As to `CCC(C(=O)NCc1cccnc1)n1nc(C)c2sc3ccccc3c2c1=O` (stereo not drawn), the inhibition was 5.3% (inactive).

`CC1(C(=O)NCc2ccccc2)CSCC(=O)N1CCCN1CCOCC1` (stereo not drawn): the inhibition was 4.3% (inactive).

Consider `O=S(=O)(c1ccccc1)N(Cc1cccc(F)c1)c1ccccc1`, for which the inhibition was 65.4% (active).

In the case of `CCCc1nc(SCC(=O)N2CCCC2)c2c(=O)n(C)c(=O)n(C)c2n1`, the inhibition was 45.2% (inactive).

Take `Cc1c(Cl)cccc1NC(=O)CCC(=O)N/N=C/c1ccco1`: the inhibition was 4.7% (inactive).

Regarding `COC(=O)CCc1sc(Nc2ccc(Br)cc2)nc1-c1ccc(OC)cc1`, the inhibition is 7.1% (inactive).

As for `CC(=O)C[C@@H](O)CC(=O)[C@H]1OC(=O)CCCCCCc2ccccc21`, the inhibition is 58.1% (active).

`COc1ccc(S(=O)(=O)N2CCN(CC(=O)N3CCOCC3)CC2)cc1OC`: the inhibition is -0.5% (inactive).

For the molecule `Cc1nc2c(C(=O)NCc3ccc4c(c3)OCO4)c[nH]n2c(=O)c1Cc1ccccc1F`, the inhibition is -2.7% (inactive).

Regarding `O=C(O)c1cc(S(=O)(=O)N(Cc2ccccc2)c2ccccc2)ccc1Cl`, the inhibition was -1% (inactive).

For the molecule `COc1ccc(Br)cc1CN(C)CC(=O)Nc1cc([N+](=O)[O-])ccc1OC`, the inhibition is 0.6% (inactive).

As for `CCN1CCN(CCNC(=O)c2ccc3c(c2)NC(=O)/C(=C\c2cccc(Cl)c2)S3)CC1`, the inhibition is 10.1% (inactive).

As to `CSc1nc2sc3c(c2c(=O)[nH]1)CCc1ccccc1-3`, the inhibition was -6.9% (inactive).

Regarding `Cc1ccc(N(CC(=O)Nc2cc(C)cc(C)c2)S(=O)(=O)c2cccc3nonc23)cc1`, the inhibition was 2.1% (inactive).

Regarding `CC(CC(=O)Nc1cc(C(F)(F)F)ccc1Cl)c1ccccc1` (stereo not drawn), the inhibition was 83.7% (active).

Consider `Cc1ccc(NC(=O)CN2CCCCC2)c2c1CC(C)(C)O2`, for which the inhibition is -0.4% (inactive).

As to `NC(=O)c1ccccc1N(Cc1ccccc1)S(=O)(=O)c1ccccc1`, the inhibition was 11.2% (inactive).

Regarding `CCc1ccc(-c2cc(C(=O)NN3CCN(C)CC3)c3ccccc3n2)cc1`, the inhibition was -2.9% (inactive).

Regarding `COc1ccc2c(c1)c(=Cc1ccc(N(C)C)cc1)c1cc(-c3ccccc3)[n+](C)n12`, the inhibition was 95.4% (active).

For the molecule `CC(C)c1ccccc1OCC(O)CN(CC(O)COc1cccc2ccccc12)C(C)C` (stereo not drawn), the inhibition is 73.4% (active).

As for `Cc1nc(SCC(=O)c2ccccc2)c([N+](=O)[O-])[nH]1`, the inhibition is 0.6% (inactive).

Take `CCCC(C(=O)n1nc(C)cc1C)C(NS(=O)(=O)c1ccc(C)cc1)c1ccccc1` (stereo not drawn): the inhibition was 66% (active).

`O=C(CN1C(=O)NC2(CCCCCC2)C1=O)NCc1cccs1`: the inhibition was -5.2% (inactive).

As to `O=C(Cc1coc2ccc3ccccc3c12)NCc1cccs1`, the inhibition is -2.5% (inactive).

As for `COc1ccc(/C=C/c2nnc(NC(=O)C(C)C)s2)cc1`, the inhibition is 2% (inactive).

For the molecule `CCc1ccc(-c2cc3c(=O)n(CC(=O)NCCCN4CCN(Cc5ccccc5)CC4)nc(C)n3n2)cc1`, the inhibition is 57.5% (active).

For `O=C(O)Cc1csc(-c2cccc(Oc3ccccc3)c2)n1`, the inhibition was -3.1% (inactive) and -3.3% (inactive).

Consider `COc1ccc(CN(C)C(=O)c2cc(-c3ccc(C)cc3C)nc3ccccc23)c(OC)c1OC`, for which the inhibition was 19.4% (inactive).

In the case of `Cc1ccc(OCCC(=O)OCC(=O)N2c3ccccc3NC(=O)C2(C)C)cc1`, the inhibition is 3.1% (inactive).

On to `COC(=O)C1=C(C(=O)OC)C(c2cc([N+](=O)[O-])ccc2O)c2sc(=O)[nH]c2S1` (stereo not drawn), for which the inhibition was 7.4% (inactive).

As for `CC(=O)C[C@@H]1OC[C@H](C)N1S(=O)(=O)c1ccc(C)cc1`, the inhibition was -6.7% (inactive).

With `Cc1ccc(S(=O)(=O)NC(C(=O)N2CCOCCOCCOCCOCC2)c2ccccc2)cc1` (stereo not drawn), the inhibition was -7% (inactive).

With `CCOc1ccc(CCNC(=O)C2CCN(c3ccc(N4CCOCC4)nn3)CC2)cc1OCC`, the inhibition was -0.7% (inactive).

With `CC(=O)C[C@H](O)CC(=O)[C@@H]1OC(=O)[C@@H](C)C/C=C\Cc2ccccc21`, the inhibition is -0.2% (inactive).

As for `CC(NC(=O)CN(C)S(=O)(=O)c1ccc(F)cc1)C1CC2CCC1C2` (stereo not drawn), the inhibition was 0.1% (inactive).

Take `CC1CCCN(S(=O)(=O)c2ccc(N(C(=O)c3cnccn3)C(C(=O)NC3CCCCC3)c3cccs3)cc2)C1` (stereo not drawn): the inhibition is 0.9% (inactive).

In the case of `COCCNc1ncnc2c1ncn2[C@H]1CN(Cc2ccc(OC)cc2)C[C@@H](CO)O1`, the inhibition was 0.2% (inactive).

On to `CCNC(=O)COC(=O)CCNC(=O)c1cccc(C)c1`, for which the inhibition was -0.6% (inactive).

Take `Cc1ccc(CN(C)Cc2cc(=O)oc3cc(C)c(Cl)cc23)cc1`: the inhibition was -0.1% (inactive).

`CC(=O)c1cccc(-c2cnc3c(NC=O)cc(-c4ccccc4Oc4ccccc4)cn23)c1`: the inhibition is 13.9% (inactive).

`COc1ccc(CCNC(=O)C2CC3Cn4c(nc5cc(C)c(C)cc54)C3N2C)cc1` (stereo not drawn): the inhibition was 60.3% (active).

As for `Cn1c(=O)c([N+](=O)[O-])c(Oc2ccccc2)c2ccccc21`, the inhibition was -0.7% (inactive).

With `O=C(NCCN1CCOCC1)c1cccc(S(=O)(=O)Nc2ccc(F)cc2)c1`, the inhibition is -1.1% (inactive).

Consider `CCOc1ccc(OCCSc2nc3ccccc3n2CC(=O)O)cc1`, for which the inhibition is -4.7% (inactive).

As for `CCCCCCCCCCOC(=O)Cn1c(COc2ccc(C)cc2)[n+](C)c2ccccc21`, the inhibition is 79.9% (active).

Take `COc1ccc(S(=O)(=O)N(C)C)cc1NC(=O)COC(=O)c1n[nH]c2ccccc12`: the inhibition was -22.7% (inactive).

As for `Nc1nnc(SCC(=O)OCc2ccc(Cl)c(Cl)c2)s1`, the inhibition is -1.6% (inactive).

As to `CCN1/C(=C\c2ccc3ccccc3[n+]2CC)Sc2cc(C)ccc21`, the inhibition was 63.6% (active).

Turning to `CC(C)CN1CC(C)C(=O)N(c2ccccc2)C1=S` (stereo not drawn), the inhibition is 1.4% (inactive).

As to `Cc1oc(-c2cccc(Cl)c2)[n+]([O-])c1C`, the inhibition was 8% (inactive).

In the case of `N=c1c2c(-c3ccccc3)c(-c3ccccc3)oc2ncn1Cc1ccco1`, the inhibition was 59.7% (active).

With `NC(=O)CCCC1=NS(=O)(=O)c2ccccc2N1`, the inhibition is -3.9% (inactive).

`CC1CCC(NS(=O)(=O)c2ccc3c(c2)CC(=O)N3)CC1` (stereo not drawn): the inhibition was -3.8% (inactive).

As to `CC1CCCCC1NC(=O)Cn1c(=O)cnc2ccccc21` (stereo not drawn), the inhibition was 25.2% (inactive).

Take `Cc1cc(C)cc(NC(=S)NCCCN2CCOCC2)c1`: the inhibition is -0.8% (inactive).

With `COc1ccc(CCNCc2c(-c3ccccc3)n(C)c3ccccc23)cc1`, the inhibition is 90.8% (active).

As for `Cc1ccc(Nc2cc(=O)n(C3CCCCC3)c(=O)[nH]2)cc1C`, the inhibition was -1.1% (inactive).

For the molecule `Cc1ccc(-c2nnn(CC(=O)N(Cc3ccco3)C(C(=O)NC(C)(C)C)c3ccncc3)n2)o1` (stereo not drawn), the inhibition is 3.8% (inactive).

`Cc1cc(C)cc(NC(=O)NC2CCN(CC(=O)Nc3cccc(Cl)c3C)CC2)c1`: the inhibition was 9.3% (inactive).

On to `COCCc1nn2c(=O)cc(COC(=O)c3cc(OC)c(OC)c(OC)c3)nc2s1`, for which the inhibition is -0.5% (inactive).

For the molecule `CC1CCCN(CC(=O)Nc2cc(Cl)ccc2Oc2ccccc2)C1` (stereo not drawn), the inhibition is 96.4% (active).

In the case of `CCCNC(=O)C[C@@H]1CC[C@@H]2[C@H](COC[C@H](O)CN2C(=O)c2cc(Cl)cc(Cl)c2)O1`, the inhibition is -2.9% (inactive).

Take `CC(=O)c1c(C)[nH]c(C(=O)COC(=O)c2cccc(S(=O)(=O)N(C)c3ccccc3)c2)c1C`: the inhibition was 75.4% (active).

Regarding `COc1ccc(-c2cc(C(=O)N(C)Cc3ccccc3)c3ccccc3n2)cc1`, the inhibition was 74.5% (active).

Regarding `Cc1ccc(S(=O)(=O)NCC(=O)NNC(=O)c2ccc(Br)cc2)cc1C`, the inhibition is -1.3% (inactive).

Regarding `CCCCn1c(-c2cccc(C)c2)nc2cc3[nH]c(=O)c(C(C)C)nc3cc21`, the inhibition is 7.2% (inactive).
